The whole screen tested about 1,400 compounds, of which about 350 (25%) were called active. Not shown: some 2% with an inconclusive outcome. How the calls were made is not given here. A selection follows. Results with a measured potency or affinity are listed apart.
assay: C. difficile growth inhibition, confirmation, 4-point retest (AID 1224921); conditions: Clostridioides difficile clinical isolate growth, OD600, 24 h, hits give low values; at 30 µM unless noted;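 further: plate controls were DMSO wells for no effect and levofloxacin 16 µg/mL wells for full effect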

Max activity, inactive:
CNC[C@H]1Oc2cc(C#CCC3CCCC3)ccc2S(=O)(=O)N([C@@H](C)CO)C[C@@H]1C 29.2% [at 8 µM]
CO[C@@H]1CN(C)C(=O)c2cc(NC(=O)Nc3cccc(F)c3)ccc2OC[C@@H](C)N(C)C[C@H]1C -12.5%
O=C(Nc1ccc(F)cc1)Nc1ccc2c(c1)[C@@H]1C[C@H](CC(=O)N3CCCCC3)O[C@@H](CO)[C@@H]1O2 -6.91%
CC(C)C#Cc1ccc2c(c1)O[C@@H](CN(C)Cc1ccncc1)[C@H](C)CN([C@H](C)CO)S2(=O)=O 6.91% [at 1.95 µM]
COc1cccc(NC(=O)N[C@H]2C=C[C@@H](CC(=O)NCc3ccncn3)O[C@H]2CO)c1 -10.2% [at 1.95 µM]
C[C@H]1CN([C@@H](C)CO)S(=O)(=O)c2ccc(C3=CCCC3)cc2O[C@@H]1CN(C)Cc1ccncc1 -16.8% [at 1.95 µM]
CCCN1C[C@H](C)[C@H](OC)CN(C)C(=O)c2ccc(NC(=O)c3ccc(F)cc3)cc2OC[C@@H]1C -9.18%
COc1cccc(-c2ccc3c(c2)O[C@@H](CN(C)Cc2ccncc2)[C@H](C)CN([C@H](C)CO)S3(=O)=O)c1 19.2%
CO[C@H]1CN(C)C(=O)c2cc(NC(=O)c3ccc(-c4ccccc4)cc3)ccc2OC[C@H](C)NC[C@H]1C 27.6% [at 8 µM]
O=C(Cc1ccccc1)N[C@@H]1CC[C@@H](CC(=O)N2CCOCC2)O[C@H]1CO -16.6% [at 8 µM]
O=C(Cc1ccccc1)N[C@H]1CC[C@@H](CC(=O)N2CCOCC2)O[C@@H]1CO -8.53% [at 8 µM]
CO[C@@H]1CN(C)C(=O)c2cc(NC(=O)Nc3ccccc3F)ccc2OC[C@@H](C)N(CCC(F)(F)F)C[C@H]1C 10.2%
CC(C)C(=O)Nc1ccc2c(c1)C(=O)N(C)[C@H]1CC[C@@H](CC(=O)NCc3ccccc3F)O[C@@H]1CO2 -12.2% [at 8 µM]
CNC[C@@H]1Oc2ncc(-c3ccc(OC)cc3)cc2C(=O)N([C@H](C)CO)C[C@H]1C 28.1%
CO[C@@H]1CN(C)C(=O)c2ccc(NC(=O)c3ccccc3F)cc2OC[C@@H](C)N(CC2CC2)C[C@H]1C -10.7% [at 1.95 µM]
CCCC(=O)Nc1ccc2c(c1)C(=O)N(C)C[C@H](OC)[C@@H](C)CN(Cc1ccccc1)[C@@H](C)CO2 22.4%
C[C@H]1CN([C@@H](C)CO)C(=O)c2cc(C3=CCCCC3)cnc2O[C@@H]1CN(C)C(=O)c1cccc(F)c1 21.2%
CC(=O)N(C)C[C@H]1Oc2ncc(-c3ccc(C(=O)N(C)C)cc3)cc2C(=O)N([C@@H](C)CO)C[C@H]1C -3.53% [at 1.95 µM]
O=C(Cc1ccccc1)N[C@H]1CC[C@H](CC(=O)N2CCOCC2)O[C@@H]1CO -10.8%
O=C(Cc1ccccc1)N[C@@H]1CC[C@H](CC(=O)N2CCOCC2)O[C@H]1CO -12.9%
CCC(=O)N(C)C[C@H]1Oc2ncc(-c3ccc(C(=O)N(C)C)cc3)cc2C(=O)N([C@H](C)CO)C[C@@H]1C 21.8% [at 8 µM]
COCC(=O)Nc1ccc2c(c1)OC[C@@H](C)N(C(=O)c1ccccc1F)C[C@H](C)[C@@H](OC)CN(C)C2=O -10.4% [at 35 µM]
Cc1ccccc1-c1ccc2c(c1)O[C@H](CN(C)Cc1ccncc1)[C@@H](C)CN([C@@H](C)CO)S2(=O)=O 7.76%
C[C@H]1CN([C@@H](C)CO)S(=O)(=O)c2ccc(C#CC3CCCCC3)cc2O[C@@H]1CN(C)Cc1cccnc1 26.3% [at 1.95 µM]
C/C=C/c1cnc2c(c1)C(=O)N([C@@H](C)CO)C[C@H](C)[C@@H](CN(C)Cc1ccc(F)cc1)O2 -8.42% [at 8 µM]
CC(C)CC#Cc1ccc2c(c1)O[C@@H](CN(C)C(=O)C1CCCCC1)[C@@H](C)CN([C@@H](C)CO)S2(=O)=O 27.1%
O=C(Nc1ccc2c(c1)[C@H]1C[C@@H](CC(=O)N3CCc4ccccc4C3)O[C@@H](CO)[C@H]1O2)c1ccc2c(c1)OCO2 -27.9% [at 8 µM]
CCCC#Cc1ccc2c(c1)O[C@@H](CN(C)Cc1cccnc1)[C@@H](C)CN([C@H](C)CO)S2(=O)=O 35.5%
CCCC(=O)Nc1ccc2c(c1)C(=O)N(C)C[C@H](OC)[C@H](C)CN(Cc1ccc(F)cc1)[C@H](C)CO2 22.5%
CC(C)CC#Cc1ccc2c(c1)O[C@H](CN(C)Cc1ccc3c(c1)OCO3)[C@H](C)CN([C@H](C)CO)S2(=O)=O 43.6%
COc1ccccc1CNC(=O)C[C@@H]1C[C@@H]2c3cc(NC(=O)NC4CCCC4)ccc3O[C@@H]2[C@@H](CO)O1 -8.98% [at 1.8 µM]
C[C@H](CO)N1C[C@H](C)[C@H](CN(C)C(=O)NC2CCCCC2)Oc2cc(C#Cc3ccc(F)cc3)ccc2S1(=O)=O 14.3%
COc1cccc(-c2ccc3c(c2)O[C@H](CN(C)Cc2cccnc2)[C@@H](C)CN([C@@H](C)CO)S3(=O)=O)c1 21.5%
CO[C@@H]1CN(C)C(=O)c2ccc(NC(=O)NC(C)C)cc2OC[C@@H](C)N(C(=O)NC(C)C)C[C@@H]1C 16.7%
C[C@H]1CN([C@@H](C)CO)S(=O)(=O)c2ccc(C#CC3CCCC3)cc2O[C@H]1CN(C)C(=O)Cc1ccccc1 16.1%
CCCNC(=O)C[C@@H]1CC[C@H]2[C@H](COc3ccc(NC(=O)c4cccc(Cl)c4)cc3C(=O)N2C)O1 -10.6% [at 8 µM]
C=CCOC(=O)[C@H]1[C@@H]2C(=O)O[C@@H](c3ccccc3)[C@@H](c3ccccc3)N2[C@@H](c2ccc(OCCOC(=O)[C@H]3C[C@H]4C(=O)N5CCC[C@H]5C(=O)N4[C@H]3c3cccc(OCCO)c3)cc2)[C@]12C(=O)Nc1ccccc12 -23.8% [at 8 µM]
C[C@@H]1CN([C@@H](C)CO)S(=O)(=O)c2ccc(-c3cncnc3)cc2O[C@H]1CN(C)C(=O)CC1CC1 -11% [at 8 µM]
CN(C)CC(=O)N1[C@H](C#N)[C@@H](c2ccc(/C=C/c3ccccc3)cc2)[C@H]1CO 19.5%
CO[C@H]1CN(C)C(=O)c2ccc(NC(=O)c3ccccc3F)cc2OC[C@@H](C)N(CC2CC2)C[C@H]1C 9.45%
CCCNC(=O)Nc1ccc2c(c1)OC[C@@H](C)N(Cc1ccccc1)C[C@@H](C)[C@H](OC)CN(C)C2=O 40.4%
C[C@H](CO)N1C[C@H](C)[C@@H](CN(C)C(=O)c2ccccc2)OCCCC[C@H](C)Oc2ccc(NC(=O)Nc3cccc4ccccc34)cc2C1=O 39.2%
CNC[C@H]1OCCCC[C@@H](C)Oc2ccc(NC(=O)Nc3ccc(C(F)(F)F)cc3)cc2C(=O)N([C@@H](C)CO)C[C@H]1C 33.8% [at 8 µM]
CNC[C@@H]1OCCCC[C@H](C)Oc2ccc(NC(=O)Nc3ccc(C(F)(F)F)cc3)cc2C(=O)N([C@@H](C)CO)C[C@@H]1C 52.5% [at 8 µM]
CNC[C@@H]1OCCCC[C@@H](C)Oc2ccc(NC(=O)Nc3cccc4ccccc34)cc2C(=O)N([C@H](C)CO)C[C@H]1C 27.3%
C[C@@H]1CCCCO[C@@H](CN(C)S(=O)(=O)c2ccccc2)[C@@H](C)CN([C@H](C)CO)C(=O)c2cc(NC(=O)Nc3ccc(C(F)(F)F)cc3)ccc2O1 12.1% [at 8 µM]
CNC[C@@H]1Oc2ncc(-c3ccc(OC)cc3)cc2C(=O)N([C@@H](C)CO)C[C@@H]1C 20.8%
COc1cccc(-c2ccc3c(c2)O[C@@H](CN(C)Cc2cccnc2)[C@H](C)CN([C@@H](C)CO)S3(=O)=O)c1 12.1%
Cc1ccccc1-c1ccc2c(c1)O[C@H](CN(C)Cc1ccncc1)[C@H](C)CN([C@H](C)CO)S2(=O)=O 50.8%
CO[C@H]1CN(C)C(=O)c2cc(NS(=O)(=O)c3ccc(Cl)cc3)ccc2OC[C@H](C)N(C(=O)NC(C)C)C[C@@H]1C -13.3% [at 8 µM]
O=C(C[C@@H]1C[C@@H]2c3cc(NC(=O)Nc4ccc(C(F)(F)F)cc4)ccc3O[C@@H]2[C@H](CO)O1)NC1CCCCC1 -10.2% [at 0.5 µM]
N#C[C@@H]1[C@@H](c2ccc(/C=C/c3ccccc3)cc2)[C@@H](CO)N1C(=O)C1CC1 27%
C[C@@H]1CN([C@@H](C)CO)C(=O)c2c(c3ccccc3n2C)-c2ccccc2CO[C@@H]1CN(C)C(=O)c1ccncc1 29.1%
COc1ccc(CN(C)C[C@@H]2OCCCC[C@H](C)Oc3ccc(NC(=O)Nc4ccc5c(c4)OCO5)cc3C(=O)N([C@H](C)CO)C[C@@H]2C)cc1 14.8%
CCCC(=O)Nc1ccc2c(c1)OC[C@@H](C)N(C(=O)c1ccccc1F)C[C@@H](C)[C@@H](OC)CN(C)C2=O 9.79%
Cc1ccccc1-c1ccc2c(c1)O[C@@H](CN(C)Cc1ccncc1)[C@H](C)CN([C@H](C)CO)S2(=O)=O 48.1%
CCCN(C)C[C@@H]1OCCCC[C@@H](C)Oc2ccc(NC(=O)Nc3ccc(C(F)(F)F)cc3)cc2C(=O)N([C@H](C)CO)C[C@@H]1C 16.3% [at 8 µM]
CCCN(C)C[C@H]1OCCCC[C@@H](C)Oc2ccc(NC(=O)Nc3ccc(C(F)(F)F)cc3)cc2C(=O)N([C@H](C)CO)C[C@H]1C -43.7%
CCCN(C)C[C@H]1OCCCC[C@H](C)Oc2ccc(NC(=O)Nc3ccc4c(c3)OCO4)cc2C(=O)N([C@@H](C)CO)C[C@@H]1C 8.67%
CCCN(C)C[C@H]1OCCCC[C@H](C)Oc2ccc(NC(=O)Nc3ccc(C(F)(F)F)cc3)cc2C(=O)N([C@@H](C)CO)C[C@H]1C 28.8% [at 8 µM]
